Tau fibril ThT: tau fibrillization inhibition (ThT binding); 270,000 compounds, 2.1% hits; recombinant tau K18 P301L, heparin-induced fibrillization, ThT fluorescence; Potency, µM (titrated, usually from 57.4 µM), for the others: at the highest dose activity, negative = inhibition, actives largely listed as inhibitors; P10636; further: nearly all actives have a fitted effect of over 55% in size
Target sequence (P10636 561-689 P618L limits assumed): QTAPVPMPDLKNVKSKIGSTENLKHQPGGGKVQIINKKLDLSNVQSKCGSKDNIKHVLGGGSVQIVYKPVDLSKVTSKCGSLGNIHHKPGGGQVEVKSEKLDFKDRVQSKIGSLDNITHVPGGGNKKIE
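Fibril formation assay: tau K18 P301L at 15 uM with trace Alexa 594 label, heparin inducer 20 uM, pH 7 sodium acetate buffer, 37 C for 6 hr; endpoint ThT signal.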
Tau fibril FP: blocks human tau fibril formation measured by polarization; P10636; K18 P301L tau heparin fibrillization, Alexa594 FP, 6 h; Potency, µM (titrated, usually from 57.7 µM), without a hit: at the top dose activity, negative = inhibition, actives largely listed as inhibitors; 280,000 compounds, 0.39% hits; AID 1468; further: nearly all actives have a fitted effect of over 55% in size
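FP of Alexa 594-tau after heparin (20 uM) induction. Substrate: human K18 P301L, 15 uM unlabeled, 0.24 uM labeled. Buffer 100 mM sodium acetate pH 7. 6 hr, 37 C.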
ALDH1A1 inh: blocks purified human ALDH1A1 activity; Purified ALDH1A1, NADH fluorescence, propionaldehyde substrate; 220,000 compounds, 7.3% hits; P00352; Potency, µM (series often up to 75.3 µM), for inactives: at the highest dose activity, negative = inhibition, usual class: inhibitors; AID 1030; active means well fitted inhibition curve with a large enough effect, not every such curve was filed as active; inconclusive means small, poorly fitted or top-dose-only effect, or another doubt; inactive means no such curve, though single readings can be large or run the other way;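 further: plate controls were no enzyme wells and a reference inhibitor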
Target sequence (P00352 whole entry, looked up): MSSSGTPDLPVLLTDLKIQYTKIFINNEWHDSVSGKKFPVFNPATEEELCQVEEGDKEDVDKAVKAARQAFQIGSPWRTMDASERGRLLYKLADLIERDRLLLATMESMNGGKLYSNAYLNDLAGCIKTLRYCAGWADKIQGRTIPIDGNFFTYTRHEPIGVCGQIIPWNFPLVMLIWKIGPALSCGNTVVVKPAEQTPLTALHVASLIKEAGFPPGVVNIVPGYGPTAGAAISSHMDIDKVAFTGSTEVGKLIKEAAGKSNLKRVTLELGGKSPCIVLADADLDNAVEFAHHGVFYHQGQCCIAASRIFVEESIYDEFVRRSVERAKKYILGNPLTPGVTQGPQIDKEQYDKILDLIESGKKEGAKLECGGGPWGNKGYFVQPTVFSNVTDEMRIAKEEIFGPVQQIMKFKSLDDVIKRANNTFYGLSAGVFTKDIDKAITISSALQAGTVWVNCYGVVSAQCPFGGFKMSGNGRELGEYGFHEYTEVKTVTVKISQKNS
HPGD inh: HPGD (human) dehydrogenase inhibition; purified HPGD, NADH fluorescence kinetic, PGE2 substrate; Potency, µM, for the others: top-dose activity change, negative = inhibition, actives largely listed as inhibitors; 150,000 compounds, 4.3% hits; P15428; active means well fitted inhibition curve with a large enough effect, not every such curve was filed as active; inconclusive means small, poorly fitted or top-dose-only effect, or another doubt; inactive means no such curve, though single readings can be large or run the other way
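20 nM HPGD preincubated 15 min at room temperature with compound in 50 mM Tris-HCl pH 8, 0.01% Tween 20. Started with 1 mM NAD+ and 30 uM prostaglandin E2; NADH fluorescence (360/450 nm) read 5 times over 30-s intervals, last minus first.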
NPSR antag: blocks cAMP signaling of the human neuropeptide S receptor. Potency, µM (series often up to 38.3 µM), for the others: at the top dose activity change, negative = inhibition, most hits filed as inhibitors. CHO-NPSR cells, cAMP TR-FRET, antagonist mode. Q6W5P4. 220,000 compounds, 1% hits; further: nearly all actives have a fitted effect of over 50% in size
Tau fluor counter: counter-screen for tau fibril formation inhibitors; tau K18 P301L (four-repeat tau fragment) Alexa594 fluorescence, heparin fibrillization; Potency, µM (highest dose often 57.7 µM), inactives show top-dose activity change, negative = decrease; 280,000 compounds, 0.93% hits; further: nearly all actives have a fitted effect of over 55% in size
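Human K18 P301L tau (15 uM unlabeled plus 0.24 uM Alexa 594-labeled, final) in 100 mM sodium acetate pH 7 was mixed with compound and 20 uM heparin and incubated 6 hr at 37 C.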
Active calls of the source: *; [ ] = remark or other dose. Shown are actives, neighbours in structure and some others; about 9.5% of the full set was active somewhere. Unless noted, the call rests on the fitted dose curve; in most records, active means well fitted curve in the direction sought with a large enough effect; inconclusive means small, poorly fitted or top-dose-only effect, or another doubt; inactive means no such curve, though single readings can be large; an effect the other way counts as inactive or inconclusive. Unless noted, on the % scale 0 is the no-effect control and ±100 the full control effect; potency means the concentration at half of the fitted maximal effect.

Cc1onc(-c2c(F)cccc2Cl)c1-c1nnc(-c2cccc3ccccc23)o1 was read as Tau fibril ThT 5%, Tau fibril FP inconclusive, NPSR antag 33% and Tau fluor counter 6%.
`COC(=O)c1c(C)sc(-c2c(-c3ccc4c(c3)OCCO4)[nH]c3[nH]c(=O)[nH]c(=O)c23)c1O` gave Tau fibril ThT inconclusive, Tau fibril FP inconclusive and Tau fluor counter 20µM*[quencher].
For CCc1c(C)nc(SCC(=O)Nc2ccc(Br)cc2)[nH]c1=O the results were Tau fibril ThT -14%, Tau fibril FP 2%, ALDH1A1 inh 4%, HPGD inh 14µM*, NPSR antag -7%[46.1 µM] and Tau fluor counter -10%.
Cc1ccc(Nc2nc3ccccc3s2)cc1 was read as Tau fibril ThT -14%, Tau fibril FP 7%, ALDH1A1 inh 6%, HPGD inh -8%, NPSR antag 9% and Tau fluor counter inconclusive.
`COc1cccc(N2C(=O)C(CC(=O)Nc3ccc(F)cc3)N(CCC3=CCCCC3)C2=O)c1` (stereo not drawn) gave Tau fibril ThT -7%, Tau fibril FP inconclusive and Tau fluor counter inconclusive.
For [O-]/C(=C(\C(=S)Nc1cccc2ccccc12)[n+]1cccc(CO)c1)c1ccc(Cl)s1 the results were Tau fibril ThT 14µM*, Tau fibril FP inconclusive, ALDH1A1 inh 13µM*, NPSR antag -13% and Tau fluor counter inconclusive.
CC(=O)[C@@H]1[C@@H]2C(=O)N(Cc3ccccc3)C(=O)[C@@H]2C2c3ccccc3C=CN21 (stereo partly drawn) was read as Tau fibril ThT inconclusive, Tau fibril FP -14%, ALDH1A1 inh 20µM*, HPGD inh inconclusive, NPSR antag -1%[46.1 µM] and Tau fluor counter -20%.
`COc1ccc(NS(=O)(=O)c2cccc(C(=O)NNC(=O)NCCCl)c2)cc1` gave Tau fibril ThT 4%, Tau fibril FP 3%, ALDH1A1 inh inconclusive, NPSR antag 14% and Tau fluor counter 1%.
Screening O=C1CC(SC(=Nc2ccccc2)Nc2ccccc2)C(=O)N1c1ccc(Cl)c(Cl)c1 (stereo not drawn) returned Tau fibril ThT 11%, Tau fibril FP 7.9µM*, ALDH1A1 inh inconclusive, HPGD inh -21%, NPSR antag -56% and Tau fluor counter inconclusive.
`COc1cc(OC)c(C2CC(=O)N3CN(C)CSC3=C2C#N)cc1OC` (stereo not drawn) gave Tau fibril ThT inconclusive, Tau fibril FP inconclusive, ALDH1A1 inh 8.9µM*, HPGD inh 8.9µM*, NPSR antag 0%[46.1 µM] and Tau fluor counter -17%.
Screening CN(C)c1ccc(N=Cc2nc(-c3ccccc3)oc2OC(=O)c2cccc(Br)c2)cc1 returned Tau fibril ThT 10µM*, Tau fibril FP inconclusive, ALDH1A1 inh inconclusive, HPGD inh inconclusive, NPSR antag -46% and Tau fluor counter -27%.
Cc1ccc(C(=O)CCNc2ccc(Cl)cc2)o1 was read as Tau fibril ThT -18%, Tau fibril FP 1%, ALDH1A1 inh 4µM*, HPGD inh -10%, NPSR antag -12%[46.1 µM] and Tau fluor counter -16%.
For CC1=C(C(=O)Nc2ccc(C)cc2)C(c2ccc(Cl)cc2)n2nnnc2N1 (stereo not drawn) the results were Tau fibril ThT 6%, Tau fibril FP inconclusive and Tau fluor counter -17%.
`CCc1ccccc1NC(=O)c1ccc(Cn2nc(N3CCN(c4ccccc4)CC3)ccc2=O)o1` gave Tau fibril ThT inconclusive, Tau fibril FP -7% and Tau fluor counter -28%.
Screening Oc1cccc(/C=N/NC(=S)Nc2cccnc2)c1O returned Tau fibril ThT 4%, Tau fibril FP 9%, ALDH1A1 inh inconclusive, HPGD inh 32µM*, NPSR antag 1% and Tau fluor counter 5%.
Screening CN1CCN(C(=O)c2sc(=S)n(-c3ccccc3)c2N)CC1 returned Tau fibril ThT inconclusive, Tau fibril FP inconclusive, ALDH1A1 inh 3.2µM*, HPGD inh 7.9µM*, NPSR antag -2%[46.1 µM] and Tau fluor counter -15%.
O=C(/C=C/c1ccccc1)c1ccccc1 was read as Tau fibril ThT inconclusive, Tau fibril FP 16%, ALDH1A1 inh -13%, HPGD inh -23%, NPSR antag -17% and Tau fluor counter 6%.
Screening Cc1ccc(C2CC(=O)NC(SCCC(C)C)=C2C#N)cc1 (stereo not drawn) returned Tau fibril ThT -4%, Tau fibril FP 0%, ALDH1A1 inh 13µM*, HPGD inh inconclusive, NPSR antag -10%[46.1 µM] and Tau fluor counter -11%.
O=C(Cc1cccs1)Nc1nnc(SCc2ccc(C(F)(F)F)cc2)s1 was read as Tau fibril ThT -3%, Tau fibril FP 1%, ALDH1A1 inh 5%, HPGD inh -3%, NPSR antag 2% and Tau fluor counter -7%.
For COc1cc(OC)c(Nc2nc3ccccc3c3nncn23)cc1Cl the results were Tau fibril ThT inconclusive, Tau fibril FP -3% and Tau fluor counter inconclusive.
Screening CC(=O)OCC1OC(c2cc(C)cc(C)c2)C=CC1OC(C)=O (stereo not drawn) returned Tau fibril ThT -8%[11.5 µM], Tau fibril FP 6%[11.6 µM], ALDH1A1 inh 6%[13.5 µM] and Tau fluor counter 2%[11.6 µM].
For CCOC(=O)COc1ccccc1/C=C\[N+](=O)[O-] the results were Tau fibril ThT inconclusive, Tau fibril FP inconclusive, ALDH1A1 inh 4.5µM*, HPGD inh 16µM*, NPSR antag 7.9µM* and Tau fluor counter 14%.
COc1ccc(-c2ccc3ccccc3n2)cc1 was read as Tau fibril ThT -13%, Tau fibril FP 4%, ALDH1A1 inh inconclusive, NPSR antag 12% and Tau fluor counter 3%.
`Cc1ccc(-c2nnc(SCC(=O)N3CCCc4ccccc43)n2N)cc1` gave Tau fibril ThT -11%, Tau fibril FP -2%, ALDH1A1 inh 13µM*, HPGD inh -6%, NPSR antag -2%[46.1 µM] and Tau fluor counter 1%.
For CCCCCCC(=O)N(O)C1CC(=O)N(c2ccc(Br)cc2)C1=O (stereo not drawn) the results were Tau fibril ThT inconclusive, Tau fibril FP 10%, ALDH1A1 inh 0.56µM*, HPGD inh 7.1µM*, NPSR antag -4%[46.1 µM] and Tau fluor counter 2%.
For Cc1ccc2onc(CC(=O)Nc3cc(F)ccc3F)c2c1 the results were Tau fibril ThT -6%, Tau fibril FP -1% and Tau fluor counter 0%.
For CCn1c2ccccc2c2cc(NC(C)=O)ccc21 the results were Tau fibril ThT -8%, Tau fibril FP 4%, ALDH1A1 inh 0%, HPGD inh -8%, NPSR antag inconclusive and Tau fluor counter -22%.
COc1ccc(P(=O)(COc2ccc([N+](=O)[O-])cc2)c2ccc(OC)cc2)cc1 was read as Tau fibril ThT -10%, Tau fibril FP -7%, ALDH1A1 inh 7.1µM*, HPGD inh -5%, NPSR antag 7% and Tau fluor counter -10%.

Compound activity: PubChem, National Center for Advancing Translational Sciences (NCATS)
